Measurements taken from PubChem BioAssay AID1851 (National Center for Advancing Translational Sciences (NCATS), 2009).
“And” between values parts separate entries of the source, which are not always exact repeats. Equal values may be shown once. Out of some 16,000 compounds screened, about 5,700 (36%) were called active. Another 24% or so got no clear call; they are omitted. The list shows a part of the results. A number with no mark means an inactive call. Calls come from the whole dose curve; as a rule, active = well fitted curve in the direction sought with a large enough effect; inconclusive = small, poorly fitted or top-dose-only effect, or effect the other way; inactive = no such curve, though single readings can be large or run the other way.

Biological target: Cytochrome P450 1A2 (Homo sapiens) (UniProt P05177)
Test: Cytochrome panel assay with activity outcomes
Conditions: recombinant CYP, pro-luciferin dealkylation, luminescence, p450-cyp1a2; series mostly up to 57.1 µM; activity, negative = inhibition: at the top concentration
% is set by controls: 0 for no effect and ±100 for the full control effect.

Sequence of Cytochrome P450 1A2 (Homo sapiens) (P05177 whole entry, looked up): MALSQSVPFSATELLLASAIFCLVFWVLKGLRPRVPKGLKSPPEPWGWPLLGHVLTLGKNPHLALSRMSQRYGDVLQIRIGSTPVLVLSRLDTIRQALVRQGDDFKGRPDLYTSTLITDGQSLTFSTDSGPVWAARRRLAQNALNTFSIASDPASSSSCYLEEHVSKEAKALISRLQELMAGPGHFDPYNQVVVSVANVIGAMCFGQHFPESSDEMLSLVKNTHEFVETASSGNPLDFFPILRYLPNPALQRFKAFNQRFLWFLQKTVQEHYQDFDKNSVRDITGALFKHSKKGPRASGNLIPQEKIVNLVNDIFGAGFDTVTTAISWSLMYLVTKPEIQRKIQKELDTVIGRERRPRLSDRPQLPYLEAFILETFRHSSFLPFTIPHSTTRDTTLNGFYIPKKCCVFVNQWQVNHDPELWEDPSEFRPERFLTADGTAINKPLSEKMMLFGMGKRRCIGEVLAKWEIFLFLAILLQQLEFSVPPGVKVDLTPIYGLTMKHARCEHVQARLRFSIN

SMILES | activity, negative = inhibition | AC50
Cc1cccc(CNc2ncnc3ccc(-c4ccc(C(=O)N(C)C)cc4)cc23)c1 |  | 15.8 µM (active)
O=C(NC1(C(F)(F)F)C(=O)Nc2c1c(=O)[nH]c(=O)n2-c1ccc(F)cc1)c1cccnc1 (configuration not stated) | 26.4% | 
C[n+]1ccc(/C=C/c2ccc(Br)cc2)cc1 | -10.8% | 
Cc1cc(-c2cc(-c3ccc(Cl)cc3)nc(N)c2C#N)co1 |  | 8.91 µM (active)
Cc1c(NC(=O)Nc2c(Cl)cccc2Cl)c(=O)n(-c2ccccc2)n1C | -6.85% [at 11.4 µM] | 
CC(=O)N[C@H](Cc1ccc(O)cc1)C(=O)O | -11.8% [at 11.4 µM] | 
COc1cc(/C=C/C(=O)N2CCN(CC(O)COc3ccccc3)CC2)cc(OC)c1OC (configuration not stated) | 3.55% | 
COc1cccc(C(C(=O)Nc2ccc(F)cc2)N(C(=O)Cn2nnc3ccccc32)C2CC2)c1 (configuration not stated) | -8.22% | 
Cc1ccc(S(=O)(=O)N[C@H]2COC(=O)C/C=C\[C@@H](C)COC(=O)C/C=C\[C@@H]2C)cc1 | 0.253% [at 11.4 µM] and 8.99% [at 11.4 µM] | 
O=C(CCCn1c(=S)[nH]c2ccc(Br)cc2c1=O)NCC1CCCO1 (configuration not stated) |  | 4.47 µM (active)
O=C(O)c1cc(=O)[nH]c(=S)[nH]1 | -10.7% [at 2.29 µM] | 
CNC(=O)NC(=O)CSc1nnc(-c2ccco2)n1Cc1ccccc1 | -3.58% | 
COc1cc(C=O)ccc1OCCCOc1ccccc1C(=O)O | -8.32% | 
CC[C@]1(O)C[C@@H]2CN(CCc3c([nH]c4ccccc34)[C@](C(=O)OC)(c3cc4c(cc3OC)N(C=O)[C@H]3[C@@](O)(C(=O)OC)[C@H](C(=O)OC)[C@@]5(CC)C=CCN6CC[C@]43[C@H]65)C2)C1 | -4.94% | 
COc1ccc(C(=O)N2CCC[C@@]3(CCN(Cc4cc(C(F)(F)F)cc(C(F)(F)F)c4)C3)C2)cc1 | 2.06% | 
CO/N=C(\C)CCN1CCCc2nc(C)c(C)cc21 | 2.07% [at 11.4 µM] | 
Cc1cccc(C)c1NC(=O)C[N+](C)(C)C | 0.715% | 
CC(=O)c1cccc(NC=C2C(=O)OC3(CCCCC3)OC2=O)c1 |  | 3.55 µM (active)
NNC(=O)CCc1ccc2ccc3ccccc3c2c1 |  | 0.0316 µM (active)
NS(=O)(=O)c1cc2c(cc1Cl)N[C@@H]([C@@H]1C[C@@H]3C=C[C@H]1C3)NS2(=O)=O | -19.7% | 
COc1ccc(CCCC(=O)NC2CCCCC2)cc1 |  | 25.1 µM (active)
CCSC(=N)N | -14.3% | 
CCNc1ccc(Br)cc(C(=O)/C=C/c2ccc3c(c2)OCO3)c1=O |  | 22.4 µM (active)
CC(C)(C)C(=O)N1CCc2cc(-c3csc(N)n3)ccc21 |  | 7.08 µM (active)
N=C1CCC[C@@H]1C(=S)SCCC(N)=O |  | 3.16 µM (active)
COCCCNC(=O)Cn1nc(-c2ccccc2OC)ccc1=O | -16% | 
Cc1ccc(-c2[nH]n3c(=O)c4c(nc3c2C)CCCC4)cc1 |  | 2.51 µM (active)
